Whole data set: some 33,000 sequences, median “E-score (-0.5 to 0.5)” near -0.015, cut for the highest 2% near 0.3. For the sample, the highest values were picked, then their nearest neighbours and some sequences at random.
target: T1, Abf1 (UniProt P14164); assay: PBM E-score (8-mer binding enrichment) (E-score (-0.5 to 0.5)); higher = stronger / more preferred TF binding; conditions: protein concentration: 200 nM; construct: GST-full length
T1 sequence: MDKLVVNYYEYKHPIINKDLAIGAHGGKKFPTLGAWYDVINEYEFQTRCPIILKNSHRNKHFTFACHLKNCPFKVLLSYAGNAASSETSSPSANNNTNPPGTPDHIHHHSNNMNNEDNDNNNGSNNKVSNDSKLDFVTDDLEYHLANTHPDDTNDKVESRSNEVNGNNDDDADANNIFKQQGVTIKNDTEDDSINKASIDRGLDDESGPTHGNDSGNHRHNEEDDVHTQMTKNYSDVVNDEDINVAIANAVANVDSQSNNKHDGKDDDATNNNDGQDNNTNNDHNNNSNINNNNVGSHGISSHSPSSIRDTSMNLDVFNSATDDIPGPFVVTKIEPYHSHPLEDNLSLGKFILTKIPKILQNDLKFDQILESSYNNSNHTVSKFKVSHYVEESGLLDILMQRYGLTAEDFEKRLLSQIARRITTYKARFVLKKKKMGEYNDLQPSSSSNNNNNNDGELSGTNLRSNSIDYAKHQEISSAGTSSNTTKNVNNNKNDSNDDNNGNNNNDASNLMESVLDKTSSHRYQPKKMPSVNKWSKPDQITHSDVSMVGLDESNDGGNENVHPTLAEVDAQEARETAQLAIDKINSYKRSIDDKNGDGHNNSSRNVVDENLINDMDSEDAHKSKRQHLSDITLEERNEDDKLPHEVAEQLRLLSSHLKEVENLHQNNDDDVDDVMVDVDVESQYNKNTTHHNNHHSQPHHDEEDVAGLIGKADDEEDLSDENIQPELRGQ
How it was run: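 Using PURExpress in vitro transcription/translation, GST-tagged yeast transcription factors were made in full-length or DNA-binding-domain form. These were applied at about 100-200 nM to double-stranded universal all-10-mer Agilent arrays, and bound protein was detected with fluorescent anti-GST. Scans were normalised with masliner before the Universal PBM Analysis Suite assigned E-scores to ungapped eight-base words pooled with their reverse complements.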

Sequence | PBM E-score
AGAGCGTC | 0.0295
ACGAAGTA | 0.169
AGACTTCA | -0.0675
GCCGTTCA | 0.156
AATTAATA | 0.302
TCACGCCA | 0.113
AGTACGGA | 0.118
CGTATGAC | 0.334
TTTTAAAA | 0.0597
GAGCAAGC | -0.0234
GGGCGCGA | 0.0618
ACCCACGA | 0.287
AATAACGA | 0.325
CGTATACG | 0.195
GTGATACA | 0.311
CGTGCAAA | 0.337
CTGGCACA | 0.00341
TCGCACGA | 0.317
GATCACGA | 0.301
CAACCTAC | -0.122
GACGAGTC | 0.241
ATCAGCGA | -0.0614
ACGAAAAA | 0.216
ACCGTGCC | 0.0366
TTACGAAA | 0.279

Sequence | PBM E-score
AATGATAC | 0.288
GAGTGTCC | -0.0553
GCTTATCA | 0.0367
AAAGTGCG | -0.105
CGTACGCA | 0.217
AGTGGCGA | 0.0606
ACACGATC | 0.25
CTATATCA | 0.267
GAGCCGTA | 0.347
CTCTCTGA | -0.149
ACGTATGG | 0.136
AATTTATC | 0.314
ACGACATG | 0.225
CGGTGACC | 0.0798
TTCATCAA | 0.041
CAGCAAGG | -0.192
ATGATAAC | 0.339
AATGGTCC | -0.0212
ACCACTGG | -0.103
TACACTAA | 0.114
ATGTTCGC | 0.00598
GAGATCGC | 0.164
ACGTAAAT | 0.113
GTACGAAC | 0.418
GATACGGC | 0.199

Sequence | PBM E-score
CACTGAGA | -0.104
ATATGGTG | 0.0579
CGAATTCC | -0.0103
ACATGATG | 0.119
AAGCTCTC | -0.125
ATACGAAC | 0.294
AGTCACTG | 0.0546
CTTCAGAA | -0.179
GCGCCGTA | 0.291
CGATATAA | 0.203
AGATACGA | 0.223
ACGCGGAT | -0.024
CTGACGTC | 0.137
AAAACGAG | 0.0711
CCCGTGCA | 0.0856
CTGTCACA | 0.138
CCCGGAAC | -0.125
ACGATCGT | 0.319
ACGAACGG | 0.312
GCTATCCA | 0.00713
ATAGATCA | 0.267
ACCGTACA | 0.327
GATAAATA | 0.257
AGCACGGC | 0.0922
CATACGAC | 0.333

Sequence | PBM E-score
AACGATCA | 0.24
CTAAATCC | 0.0568
CGCTCACA | -0.0723
CGAGTGAC | 0.358
GCCATTAA | 0.0468
TATACGAA | 0.368
ATGCACGG | 0.258
CTTACGGC | -0.0264
CCGGGTTC | -0.167
ATCACGTA | 0.218
AAGTGACT | 0.328
GTCGTGTA | 0.239
AAGGACCC | -0.134
AGATCATG | 0.262
GCCTTACC | -0.255
AATCGAAA | 0.126
ACTCCTGC | -0.173
CGTGATAC | 0.23
AACGATCC | -0.00029
CCTGATGA | 0.139
CGGAAGAG | -0.212
AGACGACA | 0.264
CCGATACC | -0.101
AAACTTCT | 0.211
GCCATAGC | -0.055

Sequence | PBM E-score
CCATTTCC | -0.0246
AGTACGAA | 0.368
AGTGATCG | 0.239
CTTCGACC | -0.0331
CAATGATG | 0.106
ATTATACC | 0.217
CTATGTCA | 0.31
GACGATGC | 0.231
CGTCACGC | 0.145
TAAATGCA | 0.0499
CTCGTGTA | 0.157
ATCATTCG | 0.332
CCTGACAG | -0.0556
CATACTGA | -0.108
CTCATTTA | 0.0543
GACACGGA | 0.167
AACCGGTT | 0.0655
GTATAAAA | 0.356
CTACGGCA | 0.291
ACGTGACA | 0.355
GGTGCACA | -0.05
CTTCGTGA | 0.317
ATGACAGA | 0.128
ACATCATG | 0.24
CGTATTTC | 0.316

Sequence | PBM E-score
CTACAAAA | 0.139
AGTACAAG | 0.0462
CGAAGCCG | -0.0718
ACCCTAGG | -0.07
ACGATAAA | 0.352
AGTCATCA | 0.135
CCGTCTAA | 0.266
GTTCTGTA | -0.0186
CTGTCACC | 0.174
GCACGAAC | 0.269
AACGTCAT | 0.217
GGTAATAC | 0.099
CCTCGTGC | 0.00335
GCGTATGA | 0.0421
GTGACAAC | 0.375
AAAGAGGA | -0.237
AGATCGCA | 0.0409
TAGTACCA | -0.0108
ACTACGAA | 0.205
ACCTGGCC | -0.0752
GGATATAC | -0.053
CGTACATA | 0.364
AGTTATCG | 0.223
GTACATAA | 0.324
AAAGTGGC | -0.118

Sequence | PBM E-score
AAATATGA | 0.0696
ATCGTTTA | 0.321
CTTGGGGC | -0.247
AAGGCTCG | -0.0968
CCAGGGTC | -0.217
TAAGTCTA | -0.136
AACGGACT | -0.0919
AACGACAG | 0.196
TCAGACGA | 0.305
ATATCAGC | 0.00929
CGACGAAC | 0.168
CGTCTTTC | 0.0707
GACGTATA | 0.249
ATCCGGGC | -0.197
ATAGTGAT | 0.436
GGGATCAC | -0.0214
GACGCCGA | 0.0176
CGTAAATC | 0.131
CGGGCGCC | -0.053
TGGCTTAA | 0.115
ACGGCGAG | 0.111
AAGTCACT | 0.304
AGTCATGA | 0.149
AACGTGAG | 0.0297
AAACCGGA | 0.00218

Sequence | PBM E-score
ACGACTAG | 0.0858
ATCATAAA | 0.303
ACATGATC | 0.292
CGGTCAAC | 0.0203
AGATGCAT | -0.058
AGATATCC | 0.232
GATTATCC | 0.152
AAACGGTG | 0.129
GCTGACAA | 0.0133
GCGTACGC | -0.158
AACAGAGC | -0.0439
CATACGGA | 0.295
CATGCGGC | -0.229
CTTCGTCC | 0.0852
CGTATCAC | 0.281
CCTCTATC | -0.0168
CGCCGTAC | 0.315
CATGTCAA | 0.105
ACTTGTCT | -0.0797
GTTAGCGA | 0.32
ATCGGGTC | -0.0582
CCGAACAA | -0.0373
AAAGTGAC | 0.343
CAATGCCC | -0.0566
CGTATAAG | 0.349

Sequence | PBM E-score
AAGATCAC | 0.325
CCGAACCG | -0.0651
ATCGCGAG | 0.138
CCTACGCC | -0.0667
ACGGAGGG | 0.0212
AGTGAGAT | 0.147
ACGTCGTA | 0.228
GATATATC | 0.332
ATCAGGGC | -0.198
AGATCAAT | 0.12
ACGAGCAT | 0.00886
TCGGCGAA | 0.00757
CGTGATAA | 0.408
GATCCTAA | 0.0497
CCAACAGG | -0.363
GCGCAACA | -0.123
GTAATAAC | 0.124
GTAGTGAC | 0.35
ATATAAAG | 0.146
GTTGACTA | -0.164
